Experimental data taken from PubChem BioAssay.
Calls of active or inactive are those of the source. Unless noted, the rule behind the calls is not given here.

Experiments:
[1] = test system: Wnt5a (protein binding on small-molecule microarray); assay: small molecules binding Wnt5a protein – biophysical, small-molecule microarray, 635/667 nm fluorescence, primary screen (AID 1142); details: 635 nm fluorescence, higher = more signal;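 note: fluorescence read at 667 nm with signal to noise per printed feature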
[2] = ATP-based viability of Huh7 replicon cells – cell-based, CellTiter-Glo luminescence, basal, 48 h, cytotoxicity control for HCV replication inhibitor project, primary screen (AID 1143); details: higher = more signal, called active from +8 up or from −8 down;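 note: Huh7 hepatoma cells carrying a hepatitis C replication reporter with no stimulus; test concentration not given here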
[3] = Pseudomonas biofilm growth suppression – PAO1 strain, BacTiter-Glo luminescence, LB-PBS, primary screen (AID 1144); details: P. aeruginosa PAO1 biofilm, 12 h, higher = more signal
[4] = basal CRE-LacZ reporter activity in PC12 – cell-based, unstimulated, primary screen (AID 1145); details: no forskolin, luminescence, 4.5 h, higher = more signal, called active from +8 up or from −8 down
[5] = forskolin-driven CRE-LacZ activity in PC12 – cell-based, CRE-LacZ reporter, forskolin-stimulated, primary screen (AID 1146); details: luminescence, 4.5 h, higher = more signal, called active from +8 up or from −8 down;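 note: PC12 cells with 6xCRE LacZ reporter stimulated by forskolin 10 µM; beta-galactosidase reporter signal reflecting CREB driven transcription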
[6] = target: Streptavidin (Streptomyces avidinii) (UniProt P22629); assay: compounds binding control protein streptavidin – biophysical, small-molecule microarray, 635/667 nm fluorescence, artefact control for SMM compound annotation, primary screen (AID 1147); details: higher = more signal;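 note: signal reflects streptavidin binding to arrayed compounds as a control protein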
Chain of Streptavidin (Streptomyces avidinii) (P22629 whole entry, looked up): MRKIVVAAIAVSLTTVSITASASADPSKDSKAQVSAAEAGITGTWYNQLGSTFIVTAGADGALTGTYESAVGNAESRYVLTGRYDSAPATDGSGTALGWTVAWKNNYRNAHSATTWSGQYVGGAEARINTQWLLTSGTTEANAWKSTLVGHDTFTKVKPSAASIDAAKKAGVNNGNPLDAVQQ

[7] = probe aInhba binding on compound microarray – biochemical, small-molecule microarray, 635/667 nm fluorescence, primary screen (AID 1148); details: higher = more signal;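 note: score merges 667nm spot fluorescence with signal-to-noise for antibody binding to printed compounds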
Torsin-1A (Homo sapiens) [8] = target: Torsin-1A (Homo sapiens) (UniProt O14656); assay: TOR1A wild-type binding on microarray – cell lysate, small-molecule microarray, lysate, 635/667 nm, primary screen (AID 1149); details: COS7 hTOR1A-WT lysate, 635 nm fluorescence, higher = more signal
Chain of Torsin-1A (Homo sapiens) (O14656 whole entry, looked up): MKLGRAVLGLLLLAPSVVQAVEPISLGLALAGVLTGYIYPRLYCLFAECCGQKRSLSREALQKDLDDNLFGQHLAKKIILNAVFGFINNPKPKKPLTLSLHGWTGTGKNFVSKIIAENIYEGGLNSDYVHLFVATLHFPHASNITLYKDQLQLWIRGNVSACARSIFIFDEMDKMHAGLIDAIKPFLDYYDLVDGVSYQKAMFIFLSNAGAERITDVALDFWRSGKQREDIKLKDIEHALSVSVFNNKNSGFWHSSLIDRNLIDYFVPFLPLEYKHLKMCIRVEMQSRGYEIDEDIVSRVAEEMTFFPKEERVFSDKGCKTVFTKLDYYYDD

Torsin-1A (Homo sapiens) [9] = target: Torsin-1A (Homo sapiens) (UniProt O14656); assay: torsin A mutant lysate binding on microarrays – cell lysate, small-molecule microarray, COS7 lysate, 635/667 nm fluorescence, primary screen (AID 1150); details: COS7 hTOR1A mutant lysate, 635 nm fluorescence, higher = more signal;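 note: score pools 667 nm emission and signal to noise measuring lysate protein binding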
[10] = test system: Sonic hedgehog protein (Shh); assay: Sonic hedgehog microarray binding compounds – biochemical, small-molecule microarray, 635/667 nm fluorescence, primary screen (AID 1151); details: 635 nm fluorescence, higher = more signal;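 note: Shh protein binding to compounds spotted on small-molecule microarray slides; score combines spot fluorescence intensity with signal-to-noise across triplicate slides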
[11] = optical density shifts of acrAB sulA E. coli – strain DRC41, OD650, 48 h, E. coli filamentation inducer project, primary screen (AID 1152); details: higher = more signal, called active from +8 up or from −8 down;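 note: E. coli MC1000 strain DRC41 lacking acrAB efflux pump and sulA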
[12] = probe aLefty1 binding on compound microarray – biochemical, small-molecule microarray, 635/667 nm fluorescence, primary screen (AID 1153); details: higher = more signal;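 note: score merges spot fluorescence with signal-to-noise ratio from the scanned slide images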
[13] = plasmodial surface anion channel blockers, osmotic lysis – cell-based, P. falciparum Indochina, OD700, 1 h, primary screen (AID 1154); details: P. falciparum Indochina infected RBC osmotic lysis, higher = more signal, called active from +8 up or from −8 down
[14] = plasmodial surface anion channel blockers, osmotic lysis – cell-based, P. falciparum Indochina, OD700, 2 h, primary screen (AID 1155);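 note: lysis reports solute entry through the parasite surface anion channel PSAC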; details: P. falciparum Indochina infected erythrocytes, higher = more signal, called active from +8 up or from −8 down
[15] = changes in parasitized red cell lysis, either direction – P. falciparum Indochina, OD700, 3 h, PSAC antagonist project, primary screen (AID 1156); details: P. falciparum-infected erythrocytes, osmotic lysis, higher = more signal, called active from +8 up or from −8 down
[16] = plasmodial surface anion channel blockers, osmotic lysis – cell-based, P. falciparum Indochina, OD700, 18 h, primary screen (AID 1157); details: P. falciparum Indochina infected erythrocytes, osmotic lysis OD700, 18 h; higher = more signal, called active from +8 up or from −8 down
[17] = S6 kinase pathway phospho-S6 level changes – cell-based, A549, cytoblot, luminescence, serum-stimulated, primary screen (AID 1158); details: 5 h, higher = more signal;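 note: serum-stimulated A549 lung adenocarcinoma cells; signal is phosphorylated S6 detected by cytoblot immunostaining with HRP secondary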
[18] = target: NADPH oxidase 2 (Homo sapiens) (UniProt P04839); assay: compounds shifting NOX2 Amplex Red fluorescence – cell-based, HEK293-NOX2, PMA-stimulated, NOX inhibitor project, primary screen (AID 1159); details: 45 min, higher = more signal, called active from +8 up or from −8 down; note: test concentration not given here
Chain of NADPH oxidase 2 (Homo sapiens) (P04839 whole entry, looked up): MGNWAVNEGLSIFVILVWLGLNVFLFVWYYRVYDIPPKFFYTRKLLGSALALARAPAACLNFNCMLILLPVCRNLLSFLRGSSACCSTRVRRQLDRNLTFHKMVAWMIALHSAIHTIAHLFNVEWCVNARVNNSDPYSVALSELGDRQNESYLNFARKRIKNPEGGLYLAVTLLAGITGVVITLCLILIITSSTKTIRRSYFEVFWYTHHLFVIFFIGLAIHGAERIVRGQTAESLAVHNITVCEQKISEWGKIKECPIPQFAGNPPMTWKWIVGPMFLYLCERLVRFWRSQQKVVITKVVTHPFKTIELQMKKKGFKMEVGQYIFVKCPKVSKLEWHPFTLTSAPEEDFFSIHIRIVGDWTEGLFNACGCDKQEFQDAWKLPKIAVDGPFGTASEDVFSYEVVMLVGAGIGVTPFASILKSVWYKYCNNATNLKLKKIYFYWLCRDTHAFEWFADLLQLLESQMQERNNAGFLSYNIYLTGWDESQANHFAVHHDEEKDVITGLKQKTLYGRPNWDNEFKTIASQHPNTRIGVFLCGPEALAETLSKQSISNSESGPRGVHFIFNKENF

[19] = target: NADPH oxidase 4 (Homo sapiens) (UniProt Q9NPH5); assay: compounds shifting NOX4 Amplex Red fluorescence – cell-based, HEK293-NOX4, tetracycline-induced, NOX inhibitor project, primary screen (AID 1160); details: HEK293-NOX4, Amplex Red H2O2 fluorescence, 45 min; higher = more signal, called active from +8 up or from −8 down
Chain of NADPH oxidase 4 (Homo sapiens) (Q9NPH5 whole entry, looked up): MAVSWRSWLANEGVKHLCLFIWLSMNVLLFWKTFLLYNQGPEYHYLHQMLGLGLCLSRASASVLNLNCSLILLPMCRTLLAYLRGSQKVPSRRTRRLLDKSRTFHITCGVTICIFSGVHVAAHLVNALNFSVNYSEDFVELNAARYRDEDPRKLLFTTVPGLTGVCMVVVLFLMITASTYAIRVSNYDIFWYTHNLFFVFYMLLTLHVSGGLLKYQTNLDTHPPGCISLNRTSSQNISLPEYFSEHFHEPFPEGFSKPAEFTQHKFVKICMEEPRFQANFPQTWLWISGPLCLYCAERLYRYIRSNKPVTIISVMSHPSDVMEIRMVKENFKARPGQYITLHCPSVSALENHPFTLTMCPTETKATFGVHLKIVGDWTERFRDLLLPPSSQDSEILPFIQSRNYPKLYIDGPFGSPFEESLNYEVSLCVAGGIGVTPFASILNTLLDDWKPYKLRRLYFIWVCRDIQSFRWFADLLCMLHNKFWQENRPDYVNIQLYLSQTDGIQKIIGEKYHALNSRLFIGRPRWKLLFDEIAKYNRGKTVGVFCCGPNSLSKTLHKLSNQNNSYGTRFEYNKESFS

[20] = target: NADPH oxidase 5 (Homo sapiens) (UniProt Q96PH1); assay: compounds shifting NOX5 Amplex Red fluorescence – cell-based, HEK293-NOX5, NOX inhibitor project, primary screen (AID 1161); details: HEK293-NOX5, ionomycin, 45 min, higher = more signal
Chain of NADPH oxidase 5 (Homo sapiens) (Q96PH1 whole entry, looked up): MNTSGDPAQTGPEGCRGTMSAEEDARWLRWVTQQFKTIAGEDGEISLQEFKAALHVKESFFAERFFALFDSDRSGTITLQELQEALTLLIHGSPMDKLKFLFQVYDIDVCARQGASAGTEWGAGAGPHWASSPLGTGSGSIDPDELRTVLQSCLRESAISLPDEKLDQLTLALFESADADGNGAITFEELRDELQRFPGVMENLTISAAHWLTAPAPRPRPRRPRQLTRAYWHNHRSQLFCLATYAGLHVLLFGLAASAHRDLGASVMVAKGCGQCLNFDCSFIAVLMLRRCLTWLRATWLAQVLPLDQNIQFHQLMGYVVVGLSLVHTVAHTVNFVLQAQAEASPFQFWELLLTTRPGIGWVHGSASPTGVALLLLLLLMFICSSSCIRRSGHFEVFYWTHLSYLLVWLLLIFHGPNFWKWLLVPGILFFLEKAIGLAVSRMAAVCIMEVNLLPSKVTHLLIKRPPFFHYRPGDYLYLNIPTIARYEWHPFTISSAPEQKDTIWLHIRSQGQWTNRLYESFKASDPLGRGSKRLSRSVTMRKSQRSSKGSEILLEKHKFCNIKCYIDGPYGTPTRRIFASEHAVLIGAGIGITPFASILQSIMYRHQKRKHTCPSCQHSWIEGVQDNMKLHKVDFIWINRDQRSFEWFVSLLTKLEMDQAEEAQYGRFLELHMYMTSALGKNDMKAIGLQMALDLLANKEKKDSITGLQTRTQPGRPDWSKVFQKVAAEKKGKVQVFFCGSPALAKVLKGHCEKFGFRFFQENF

SMILES | composite z-score [1] | z-score [2] | z-score [3] | z-score [4] | z-score [5] | composite z-score [6] | composite z-score [7] | composite z-score (Torsin-1A (Homo sapiens) [8]) | composite z-score (Torsin-1A (Homo sapiens) [9]) | composite z-score [10] | z-score [11] | composite z-score [12] | z-score [13] | z-score [14] | z-score [15] | z-score [16] | z-score [17] | z-score [18] | z-score [19] | z-score [20]
CC(C)(C)OC(=O)CC[C@]1(C(=O)NCCN2CCOCC2)N=C(c2ccc(OCCCO)cc2)O[C@H]1c1ccccc1 | 0.298 | 0.268 (inactive) | -0.375 (inactive) | -0.174 (inactive) | -0.266 (inactive) | 0.541 | 0.165 | -0.357 | 0.833 | -1.23 | 0.167 (inactive) | 0.119 | 12.5 (active) | 1.5 (inactive) | 0.531 (inactive) | 0.47 (inactive) | -0.501 | 0.618 (inactive) | 1.54 (inactive) | 1.42
CC=CC(O)C1C=CC2C(=O)N(c3ccccc3)C(=O)C2N1Nc1ccc([N+](=O)[O-])cc1 (stereo not given) | -0.0454 | 0.612 (inactive) | 0.698 (inactive) | -0.415 (inactive) | 0.0268 (inactive) | 0.395 | -0.162 | 0.463 | -0.213 | 0.224 | -1 (inactive) | 0.0378 | 8.61 (active) | 1.61 (inactive) | 0.457 (inactive) | 0.876 (inactive) | -0.701 | -0.095 (inactive) | -1.91 (inactive) | -0.909
C=CCOC(=O)[C@@H]1[C@H]2C(=O)O[C@H](c3ccccc3)[C@H](c3ccccc3)N2[C@H](c2ccc(OCCOC(=O)[C@H]3C[C@H]4C(=O)N[C@@H](CCCCNC(C)=O)C(=O)N4[C@H]3c3cccc(OCCO)c3)cc2)[C@@]12C(=O)Nc1ccc(I)cc12 | 0.218 | -0.495 (inactive) | -0.929 (inactive) | -0.256 (inactive) | 0.215 (inactive) | 0.356 | -0.0313 | 1.01 | 0.495 | 1.89 | -0.04 (inactive) | -0.0358 | 3.68 (inactive) | 1.73 (inactive) | 0.309 (inactive) | 1.16 (inactive) | -0.479 | 1.62 (inactive) | 0.898 (inactive) | 1.86
CCCCN1CC=CC23O[C@@H]4/C=C\CCC(C)OC(=O)C4[C@H]2C(=O)N(CCCCCCO)[C@@H]3C1=O (stereo not given in full) | 0.0569 | 0.745 (inactive) | -0.72 (inactive) | 0.61 (inactive) | -0.0292 (inactive) | -0.519 | -0.239 | 1.08 | 2.16 | -0.57 | 0.622 (inactive) | -0.145 | 0.548 (inactive) | 0.31 (inactive) | 0.573 (inactive) | 0.454 (inactive) | 1.81 | 1.2 (inactive) | 0.112 (inactive) | 2.3
C=C(CCCC)C(=O)CC[C@@H](OC(=O)c1cccnc1)c1ccccc1OCCO | 0.047 | -1.55 (inactive) | -0.325 (inactive) | 4.16 (inactive) | 1.04 (inactive) | -0.368 | -0.128 | 0.417 | 0.781 | 1.76 | 0.225 (inactive) | -0.101 | 22.3 (active) | 5.38 (inactive) | 0.88 (inactive) | 0.871 (inactive) | 0.315 | -1.73 (inactive) | -0.158 (inactive) | -1.44
COCCOC(=O)N1C(=O)[C@@]2(c3cc(C#CC4(O)CCCCCC4)ccc31)[C@H](C(N)=O)[C@H]1C(=O)O[C@H](c3ccccc3)[C@H](c3ccccc3)N1[C@@H]2c1ccccc1OCCO | 0.507 | -6.12 (inactive) | 0.533 (inactive) | 0.0921 (inactive) | 0.0643 (inactive) | 0.143 | -0.522 | 0.329 | 0.445 | 1.34 | 0.127 (inactive) | -1.03 | 4.94 (inactive) | 2.11 (inactive) | 3.54 (inactive) | 1.62 (inactive) | 0.563 | 2.63 (inactive) | 0.164 (inactive) | 0.38
CC=CC(O)C1C=CC2C(=O)N(C)C(=O)C2N1Nc1ccc([N+](=O)[O-])cc1[N+](=O)[O-] (stereo not given) | -0.449 | 1.01 (inactive) | -0.658 (inactive) | -0.136 (inactive) | 0.71 (inactive) | -0.118 | -0.128 | 0.316 | -0.297 | -0.144 | -1.33 (inactive) | -0.094 | 1.67 (inactive) | 0.917 (inactive) | 0.566 (inactive) | 1.1 (inactive) | -0.711 | -0.379 (inactive) | -1.05 (inactive) | -1.09
COc1cc2c(cc1OC)CN(C(=O)[C@H]1[C@@H]3C(=O)O[C@@H](c4ccccc4)[C@@H](c4ccccc4)N3[C@@H](c3ccc(OCCO)cc3)[C@]13C(=O)Nc1ccc(C#CC4(O)CCCCCC4)cc13)CC2 | 0.928 | -0.425 (inactive) | -1.33 (inactive) | -0.438 (inactive) | 0.195 (inactive) | 1.54 | 1.23 | 0.765 | 1.85 | 1.96 | 1.9 (inactive) | 1.51 | 3.15 (inactive) | 2.15 (inactive) | 1.08 (inactive) | 1.35 (inactive) | 0.108 | 1.32 (inactive) | 0.882 (inactive) | 1.28
CC(=O)NCCCC[C@@H]1NC(=O)[C@@H]2C[C@H](C(=O)O)[C@H](c3ccc(O)cc3)N2C1=O | -0.734 | 0.454 (inactive) | -0.646 (inactive) | -0.679 (inactive) | 0.407 (inactive) | -1.04 | -0.335 | -2.46 | -2.19 | -0.96 | 0.139 (inactive) | 0.202 | 1.15 (inactive) | 0.508 (inactive) | 1.08 (inactive) | 0.275 (inactive) | -0.544 | 1.03 (inactive) | -1.04 (inactive) | 0.422
